PubChem BioAssay (NCI)
About 83,000 compounds went through this panel and 20% of them were active in at least one assay; those are over-represented in the sample as a whole.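 Results are percent growth after 48 hours of single-concentration exposure. 100 means growth as in untreated cells, lower positive values show inhibition; negative values down to -100 show cell death.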 Calls of active or inactive are those of the source. How the source made its calls: active means growth percent below 10; inactive means the rest.

System: NCI-H322M lung
Test: NCI-60 one-dose screen, 48 h (100 = growth as untreated, 0 = no growth, -100 = all killed)
Conditions: 10 µM unless noted

SMILES	growth
COC(=O)[C@@H]1CCCN1C(=O)[C@H]1CCCN1C(=O)[C@@H](Cc1c[nH]c2ccccc12)NC(=S)Nc1cc(C(F)(F)F)cc(C(F)(F)F)c1	38.8% (inactive)
Cc1ccc(F)cc1NC(=O)c1cc(Cl)ccc1Nc1ccccc1	62.4% (inactive)
CC1=C(C(=O)OCC2CCN(C(=O)OC(C)(C)C)CC2)[C@@H](c2cccc(C#N)c2)C2=C(CC(C)(C)CC2=O)N1	57.1% (inactive)
CCCCCCc1cc2cc(-c3csc(/C=C/c4ccccc4)n3)c(=O)oc2cc1O	63.9% (inactive)
COc1ccc(Br)c(/C=C2\SC(=Nc3ccc(O)cc3)NC2=O)c1	99.8% (inactive)
COc1ccc(Cn2c(Br)c3c(c2Br)-c2nc(N)sc2CC3)cc1	66.6% (inactive)
COC(=O)c1cc2c(n1Cc1ccccc1)-c1oncc1CCC2	114% (inactive)
CCOC(=O)c1sc(-c2ccc(OS(=O)(=O)c3ccccc3[N+](=O)[O-])c(C=O)c2)nc1C	58.4% (inactive)
Clc1ncccc1Nc1ccc2nnc(-c3ccncc3)n2n1	106% (inactive)
O=C1NC(=O)C(=Cc2cn(Cc3cn(Cc4ccc(Cl)cc4Cl)nn3)c3ccccc23)C(=O)N1	92.4% (inactive)
CCCCCCn1c(=N)n(CC(O)COc2cccc(C)c2)c2ccccc21 (centres undefined)	-42.8% (active)
O=C(Nc1ncc(Cc2cccc(C(F)(F)F)c2)s1)C1COc2ccccc2O1 (centres undefined)	91.2% (inactive)
CN1C(=O)N(C)C2C1NN=c1s/c(=C\c3ccc([N+](=O)[O-])cc3)c(=O)n12 (centres undefined)	85.4% (inactive)
O=C(c1nc2ccccc2[nH]1)C1C(c2ccc(F)cc2)C2CC3CCCCC3N2[C@@]12C(=O)Nc1ccc(Cl)cc12 (some centres undefined)	60.6% (inactive)
COc1ccc(/C=C/C(=O)c2ccc3cc(OC)c(OC)cc3c2)cc1OC	56% (inactive)
O=c1oc2ccc(F)cc2c(=O)n1-c1ccc(Br)cc1F	6.65% (active)
COc1cc(/C=C2\CN(S(=O)(=O)c3ccccc3)C/C(=C\c3cc(CN4CCCC4)c(O)c(OC)c3)C2=O)cc(CN2CCCC2)c1O	21.4% (inactive)
CC(C)C[C@H](C(=O)N[C@@H](C)C(N)=O)N1CC=CCN(O)S1(=O)=O	135% [5 µM] (inactive)
CN(C)CCCNCc1ccc(-c2ccc(F)c(Cl)c2)o1	65% (inactive)
O=c1oc2ccc(-c3ccc(F)cc3F)cc2c(=O)n1-c1cccc(C(F)(F)F)c1	4.41% (active)

SMILES	growth
O=C(N=Nc1c(O)[nH]c2ccccc12)c1oc2ccccc2c1CN1CCN(c2ccccc2)CC1	33.2% (inactive)
O=C(Nc1ccc(Br)cc1F)c1cc(F)ccc1O	10.4% (inactive)
COc1cc(NC(=O)CCSc2nc3ccccc3c(=O)n2Cc2ccccc2)cc(OC)c1OC	75.8% (inactive)
O=C(Nc1ccc(I)cc1F)c1cc(F)ccc1O	4.87% (active)
COc1nccc2cc3c(=O)n4c(cc5ccccc54)c(=O)n3c12	86.3% (inactive)
O=C(COc1cc(O)c2c(=O)cc(-c3ccccc3)oc2c1)Nc1ccccc1	85.6% (inactive)
O=c1oc2ccc(-c3ccc(F)cc3F)cc2c(=O)n1-c1ccc(Cl)c(C(F)(F)F)c1	13.1% (inactive)
CCN1CCN(c2cc(C)c3cc(NC(=O)c4ccc(OC)c(OC)c4)ccc3n2)CC1	50.7% (inactive)
COc1ccc(Cn2c(Br)c3c(c2-c2cc(OC)c(OC)c(OC)c2)CCc2sc(NC(C)=O)nc2-3)cc1	63% (inactive)
COc1ccccc1C(=O)O/N=C(\N)Cc1cccc2ccccc12	97.6% (inactive)
O=C(Nc1ccc(Cl)cc1F)c1cc(I)ccc1O	17.8% (inactive)
O=C(O)CCC(=O)c1ccc(C2CCCCCC2)cc1	97.5% (inactive)
CCCCOCc1cc(CN2CCN(C)CC2)c(O)c2ncccc12	53.9% (inactive)
COC(=O)/C(CCC=C(C)C)=C1\[C@@H](OC(C)=O)C[C@@]2(C)[C@H]1C[C@@H](O)[C@H]1[C@@]3(C)CC[C@H](NCc4ccccc4)[C@@H](C)[C@@H]3CC[C@@]12C	91.5% (inactive)
O=C(NC1C(O)OC(CO)C(O)C1O)NS(=O)(=O)c1ccc(Cl)cc1 (centres undefined)	99.5% (inactive)
O=C(Nc1ccc(Br)cc1F)c1cc(Cl)ccc1O	4.59% (active)
CCOC(=O)c1c(C=O)nc2ccccc2c1/C=C/c1ccc(Cl)cc1	99.8% (inactive)
COc1cccc2cc(N(C)c3nc(C)nc4ccsc34)ccc12	49.8% (inactive)
COc1cc(/C=C/C(=O)c2c(C)nc3ccccc3c2/C=C/c2ccccc2)cc(OC)c1OC	21% (inactive)
